Measurements from PubChem BioAssay AID1159580 (chemical genetic matrix, 2015).
Hit rate of the full screen: of about 5,500 compounds, about 2,000 (36%) were called active. Not shown: some 18% with an inconclusive outcome. No stated cut-off is given here; in the data, active means normalized growth mostly below about 0.91 (no sharp cut-off); inconclusive means no clear call, values can overlap the other calls; inactive means mostly above about 0.92. The list shows a part of the results.

Assay: chemical genetic growth profiling, strain panel (AID 1159580);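 further: tested at 20 µM; growth read once vehicle control cultures reached saturation at 30 °C; 1 = growth at the plate median or of vehicle wells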
Details: S. cerevisiae deletion strains, growth OD

Measured: normalized growth

CN1c2ccccc2C(C)(C)C12C=Cc1cc(O)ccc1O2 (stereo unspecified)
inactive: locus YAR019C, strain CDC15, stronger effect = lower value 0.981 | locus YBL105C, strain PKC1, stronger effect = lower value 0.981 | locus YBR135W, strain CKS1, stronger effect = lower value 0.977 | locus YBR136W, strain MEC1, stronger effect = lower value 0.981 | locus YBR160W, strain CDC28, stronger effect = lower value 0.984 | locus YDL017W, strain CDC7, stronger effect = lower value 0.974 | locus YDL028C, strain MPS1, stronger effect = lower value 0.979 | locus YDL101C, strain DUN1, stronger effect = lower value 0.975 | locus YDL108W, strain KIN28, stronger effect = lower value 0.974 | locus YDL132W, strain cdc53, stronger effect = lower value 0.977 | locus YDL214C, strain PRR2, stronger effect = lower value 0.986 | locus YDR052C, strain DBF4, stronger effect = lower value 0.982 | locus YDR054C, strain cdc34, stronger effect = lower value 0.97 | locus YDR226W, strain ADK1, stronger effect = lower value 0.972 | locus YDR477W, strain SNF1, stronger effect = lower value 0.971 | locus YER123W, strain YCK3, stronger effect = lower value 0.987 | locus YER133W, strain GLC7, stronger effect = lower value 0.974 | locus YFL009W, strain cdc4, stronger effect = lower value 0.968 | locus YFL029C, strain CAK1, stronger effect = lower value 0.978 | locus YFR003C, strain YPI1, stronger effect = lower value 0.976 | locus YFR019W, strain FAB1, stronger effect = lower value 0.993 | locus YFR028C, strain CDC14, stronger effect = lower value 0.976 | locus YGR040W, strain KSS1, stronger effect = lower value 0.972 | locus YGR052W, strain FMP48, stronger effect = lower value 1.01 | locus YGR092W, strain DBF2, stronger effect = lower value 0.996 | locus YHR030C, strain SLT2, stronger effect = lower value 0.897 | locus YHR079C, strain IRE1, stronger effect = lower value 1.01 | locus YHR082C, strain KSP1, stronger effect = lower value 1.06 | locus YHR205W, strain SCH9, stronger effect = lower value 0.985 | locus YIL147C, strain SLN1, stronger effect = lower value 0.978 | locus YJL095W, strain BCK1, stronger effect = lower value 1.01 | locus YJL128C, strain PBS2, stronger effect = lower value 0.942 | locus YJL157C, strain FAR1, stronger effect = lower value 0.978 | locus YJR016C, strain ILV3, stronger effect = lower value 0.968 | locus YJR066W, strain TOR1 (second series), stronger effect = lower value 0.965 | locus YJR066W, strain TOR1, stronger effect = lower value 1.08 | locus YKL048C, strain ELM1, stronger effect = lower value 0.975 | locus YKL067W, strain YNK1, stronger effect = lower value 0.975 | locus YKL101W, strain HSL1, stronger effect = lower value 0.962 | locus YKL193C, strain SDS22, stronger effect = lower value 0.973 | locus YKL203C, strain TOR2, stronger effect = lower value 1.05 | locus YLR113W, strain HOG1, stronger effect = lower value 0.891 | locus YLR133W, strain CKI1, stronger effect = lower value 0.984 | locus YLR403W, strain SFP1, stronger effect = lower value 1.01 | locus YML070W, strain DAK1, stronger effect = lower value 0.978 | locus YMR001C, strain CDC5, stronger effect = lower value 0.971 | locus YMR205C, strain PFK2 (second series), stronger effect = lower value 0.991 | locus YMR277W, strain FCP1, stronger effect = lower value 0.973 | locus YNL006W, strain LST8, stronger effect = lower value 0.978 | locus YNL020C, strain ARK1, stronger effect = lower value 0.982 | locus YNL161W, strain CBK1, stronger effect = lower value 0.973 | locus YNL183C, strain NPR1, stronger effect = lower value 1.08 | locus YNL207W, strain RIO2, stronger effect = lower value 0.974 | locus YNL222W, strain SSU72, stronger effect = lower value 0.986 | locus YNL307C, strain MCK1 (second series), stronger effect = lower value 0.978 | locus YOL078W, strain AVO1, stronger effect = lower value 0.975 | locus YOL136C, strain PFK27, stronger effect = lower value 0.991 | locus YOR061W, strain CKA2, stronger effect = lower value 0.993 | locus YOR119C, strain RIO1, stronger effect = lower value 1.05 | locus YOR231W, strain MKK1, stronger effect = lower value 1.02 | locus YOR329C, strain SCD5, stronger effect = lower value 0.985 | locus YPL031C, strain PHO85, stronger effect = lower value 0.962 | locus YPL153C, strain RAD53, stronger effect = lower value 0.958 | locus YPL204W, strain HRR25, stronger effect = lower value 0.943 | locus YPL209C, strain IPL1, stronger effect = lower value 0.974 | locus YPL256C, strain CLN2, stronger effect = lower value 0.899 | locus YPR025C, strain CCL1, stronger effect = lower value 0.993 | locus YPR106W, strain ISR1, stronger effect = lower value 0.984 | locus YPR111W, strain DBF20, stronger effect = lower value 0.977 | strain NNK1, stronger effect = lower value 0.989 | strain TSCII, stronger effect = lower value 0.978
